Laboratory results from PubChem BioAssay AID743144 (Broad Institute, 2013).
Results with a measured potency or affinity are listed apart. Inconclusive results are not listed. A number with no mark means an inactive call. The rule behind the calls is not given here.

assay: cytotoxicity in COV362 ovarian cancer cells, dose response, cytotoxicity control for PAX8 inhibitor project, cell-based, plate reader, dry powder, SA12 (AID 743144); details: series mostly up to 35 µM; activity change, negative = cytotoxicity: at the top concentration

SMILES	activity change, negative = cytotoxicity
C[C@@H]1CN([C@@H](C)CO)S(=O)(=O)c2ccc(C#C[C@@H](C)O)cc2O[C@H]1CN(C)Cc1ccc(-c2ccccc2)cc1	-24.5%
COc1cccc(C#Cc2ccc([C@@H]3[C@H](C#N)N(C(=O)c4ccccn4)[C@H]3CO)cc2)c1	-11%
N#C[C@@H]1[C@@H](c2ccc(-c3ccccc3F)cc2)[C@@H](CO)N1C(=O)C1CCC1	-4.33%
C[C@H](CO)N1C[C@H](C)[C@@H](CN(C)Cc2ccc(C(F)(F)F)cc2)Oc2ccc(NS(=O)(=O)c3ccc(Cl)cc3)cc2CC1=O	3.8% [at 16 µM]
O=C1/C(=C/c2ccccc2)SC(=S)N1CC(=O)N1CCCCC1c1cccnc1 (centres undefined)	0.677% [at 50 µM]
N#C[C@@H]1[C@H](c2ccc(-c3ccccc3F)cc2)[C@@H](CO)N1C(=O)Cc1ccccc1	1.48%
N#C[C@H]1[C@@H](c2ccc(C3=CCCC3)cc2)[C@@H](CO)N1C(=O)NC1CCCCC1	9.28%
N#C[C@H]1N[C@H](CO)[C@@H]1c1ccc(C#Cc2ccccc2F)cc1	11.2%
CC(C)(C)c1nnc(NC(=O)CCS(=O)(=O)c2ccccc2)s1	-23.7% [at 50 µM]
